Laboratory results as given in the supplement of paper PMC3484114.
± gives the standard deviation.

System: OVCAR-3-derived ovarian cancer stem-like cells (spheroids)
Test: cell growth relative to untreated control; higher = more growth (less inhibition)
Settings: 2.29 µM; 96 h
Method in brief: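 Stem-like cells derived from OVCAR-3 spheroids were dissociated with trypsin and seeded at 50,000 cells/mL in stem cell medium in ultra-low attachment 96-well plates, then preincubated for 24 h. Each compound was added at 2.29 uM to 4 replicate wells and left for 96 h at 37°C, 5% CO2. Viability came from TOX8 resazurin fluorescence (ex 560/em 590 nm) read after 4 h. Percent growth was expressed relative to untreated wells, after blank subtraction and removal of outliers by the Grubbs test.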

Work on `CN(C)c1ccc(/C=C/C(=O)c2ccccc2)cc1Br` yielded a cell growth of 114 ± 9.2%.

Molecule `COc1ccccc1/C=C1\Sc2scc(-c3cccc([N+](=O)[O-])c3)[n+]2C1=O` has a cell growth of 128 ± 18%.

`Cc1ccc2c(ccc(C=Cc3ccc(O)c4ncccc34)[n+]2C)c1` showed a cell growth of 23.7 ± 4.7%.

Molecule `CCOc1ccccc1NC(=O)CC1Sc2ccccc2NC1=O` (configuration not stated) has a cell growth of 70.6 ± 14%.

`CCCCCC/C=C\CCCCCCCCCc1cccc(OC)c1O` gave a cell growth of 115 ± 69%.

In the case of `COc1ccc(C(=O)/C(Br)=C\C(=O)O)cc1`, the cell growth is reported as 75.5 ± 16%.

Work on `Cc1ccc(S(=O)(=O)N2CCSCCSCCSCCSCC2)cc1` yielded a cell growth of 92.2 ± 26%.

`CN(C)CCOc1ccc(I)cc1Cc1ccccc1` showed a cell growth of 74.4 ± 31%.

Work on `CC1=C/C(=N\OCC(=O)O)CC(c2ccc(C(C)C)cc2)C1` (configuration not stated) yielded a cell growth of 12.4 ± 5%.

With `CCCCS(=N)(=O)CCC(N)C(=O)O` (configuration not stated) the cell growth was 86.6 ± 8.1%.

Molecule `CC1(C)N=C(N)N=C(N)N1c1ccc(CCCCc2ccc(Cl)cc2Cl)cc1` has a cell growth of 51.5 ± 9.2%.

`Cc1cc(C)c(NC(=O)/C=C/c2ccccc2)c(C)c1` was tested, and the cell growth was 89.7 ± 13%.

Work on `COc1ccc(N=Cc2ccc(N(CCC#N)S(=O)(=O)c3ccccc3)cc2C)cc1` yielded a cell growth of 80.6 ± 28%.

With `O=C(CC(=O)C(F)(F)F)c1csc2ccccc12` the cell growth was 93.5 ± 13%.

`Cc1cc(NC(=O)NC(=O)c2ccccc2NC(=O)CN)ccc1Oc1ncc(Br)cn1` gave a cell growth of 49.8 ± 9%.

Molecule `O=C1Nc2ccc(Br)cc2/C1=C\C(=O)c1ccccc1` has a cell growth of 96.9 ± 11%.

`Cc1c(Cl)cccc1NC(=O)c1cccc([N+](=O)[O-])c1O` was tested, and the cell growth was 106 ± 20%.

Work on `O=[N+]([O-])c1ccc(N=Nc2c(O)[nH]c3ccccc23)c([N+](=O)[O-])c1` yielded a cell growth of 132 ± 29%.

`O=c1[nH]c(=O)n(C2CCCO2)cc1F` (configuration not stated) gave a cell growth of 24.9 ± 6.8%.

`O=S1(=O)CCN(c2ccccc2CC(c2c[nH]c3ccccc23)c2c[nH]c3ccccc23)CC1` gave a cell growth of 104 ± 24%.

`CCCCCC(/C=C/[C@@H]1CC(=O)C[C@H]1O[Si](C)(C)C(C)(C)C)OCOCCOC` (some centres not stated) was tested, and the cell growth was 110 ± 24%.

`NC1N=C(c2ccc(Cl)cc2)C2=C(N1)c1ccccc1CC2` (configuration not stated) gave a cell growth of 85.7 ± 6.7%.
